Measurements from ChEMBL document CHEMBL1157539, “Thousands of chemical starting points for antimalarial lead identification” (Nature, 2010).

Columns and labels:
Format in all cases: functional
Plasmodium falciparum [1] = experiment: GSK_TCMDC: Inhibition of Plasmodium falciparum 3D7 in whole red blood cells, using parasite LDH activity as an index of growth. Test compounds present at 2uM
Plasmodium falciparum [2] = experiment: GSK_TCMDC: Inhibition of Plasmodium falciparum Dd2 in whole red blood cells, using parasite LDH activity as an index of growth. Test compounds present at 2uM
HepG2 = experiment: GSK_TCMDC: Percent inhibition of human HepG2 cell line. Test compounds present at 10uM.

SMILES | Inhibition (Plasmodium falciparum [1]) [%] | Inhibition (Plasmodium falciparum [2]) [%] | Inhibition (HepG2) [%]
O=C(N/C(=C/c1cccc([N+](=O)[O-])c1)c1nc2ccccc2[nH]1)c1cccc(Br)c1 | 85 | 88 | 0
CN(C)CCCOc1cc(NC(=O)Nc2ccc(-c3ccncc3)c3ccccc23)ccc1I.Cl | 100 | 97 | 46
CC(C)CCn1c(Sc2ccc(C#N)c([N+](=O)[O-])c2)nnc1-c1ccc(N(C)C)cc1 | 97 | 96 | 11
O=C(/C=C/c1ccc(Cl)c(Cl)c1)NCCCCCCN1CCCN(C(=O)Nc2ccc(F)c(F)c2)CC1 | 89 | 2 | 72
O=C(NC1CCN(Cc2ccccc2)CC1)c1cc(-c2cccnc2)nc2ccc(Cl)cc12 | 97 | 26 | 0
O=C(Nc1cccc(-c2cccc(-c3nc4cc(F)ccc4[nH]3)c2)c1)c1csnn1 | 95 | 29 | 23
O=C(NC(=S)Nc1cc(C(F)(F)F)cc(C(F)(F)F)c1)c1ccc(Cl)cc1 | 96 | 99 | 31
Cn1cncc1-c1ccc2ncnc(Nc3ccc(OCc4ccccc4)cc3)c2c1 | 100 | 99 | 4
COCCOc1ccc(Nc2nccc(-c3c(-c4cccc(NC(=O)c5c(F)cccc5F)c4)nn4ccccc34)n2)cc1Cl | 99 | 97 | 53
Cc1cc(Nc2c(C(N)=O)cnc3cc(-c4ccoc4)ccc23)ccc1N1CCN(C)CC1.Cl | 100 | 100 | 7
